Measurements from the supplement of paper PMC10849652.
Of roughly 8,800 targets only a part is listed; those with a hit were picked by preference. About 0.5% of all pairs of compound and target were hits. Values without a mark were called inactive.

Experiments:
Assay in all cases: log2 fold change, soluble protein after heating vs DMSO (PISA); higher = thermal stabilisation; K562 lysate, 10 uM; active = over 0.2 and 3.5 SD of the protein, either way, in both replicates (recomputed)
vemurafenib = compound: CCCS(=O)(=O)Nc1ccc(F)c(C(=O)c2c[nH]c3ncc(-c4ccc(Cl)cc4)cc23)c1F [vemurafenib]
Method in brief: (§1)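 Log-two fold change in thermal stability relative to solvent controls is reported from duplicates. For each sample, crude K562 extract from dounce-homogenised pellets in PBS pH 7.4 with 1 mM MgCl2, at 1 mg/mL protein, was treated with 10 μM compound for 30 min. Aliquots heated for 3 min across 48°C-58°C were pooled, brought to 0.5% NP-40 at 4°C and cleared at 21,000xg for 90 min. The supernatant was quantified by TMTpro 16plex LC-MS/MS with channel sums equalised.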

[1] = compound: CCCS(=O)(=O)Nc1ccc(F)c(C(=O)c2c[nH]c3ncc(Cl)cc23)c1F
Method in brief: as §1

barasertib = compound: CCN(CCCOc1ccc2c(Nc3cc(CC(=O)Nc4cccc(F)c4)[nH]n3)ncnc2c1)CCOP(=O)(O)O [barasertib]
Method in brief: as §1

[2] = compound: CC[C@@H]1C(=O)N(C)c2cnc(Nc3ccc(C(=O)NC4CCN(C)CC4)cc3OC)nc2N1C1CCCC1
Method in brief: as §1

volasertib = compound: CC[C@@H]1C(=O)N(C)c2cnc(Nc3ccc(C(=O)N[C@H]4CC[C@H](N5CCN(CC6CC6)CC5)CC4)cc3OC)nc2N1C(C)C [volasertib]
Method in brief: as §1

[3] = compound: CCn1c(C(=O)N(C2CC2)C2CC2)cc2c3c(ncn3C)c(Nc3cc(C)n(C)n3)nc21
Method in brief: as §1

[4] = compound: CCn1cc(-c2ccnc3[nH]c(-c4cccc(CN(C)C)c4)cc23)c(-c2ccc(NC(=O)N(C)C)cc2)n1
Method in brief: as §1

[5] = compound: CN1CCC(CNc2ccc3ncc(-c4cccc(OC(F)(F)F)c4)n3n2)CC1
Method in brief: as §1

saracatinib = compound: CN1CCN(CCOc2cc(OC3CCOCC3)c3c(Nc4c(Cl)ccc5c4OCO5)ncnc3c2)CC1 [saracatinib]
Method in brief: as §1

sotrastaurin = compound: CN1CCN(c2nc(C3=C(c4c[nH]c5ccccc45)C(=O)NC3=O)c3ccccc3n2)CC1 [sotrastaurin]
Method in brief: as §1

alvocidib = compound: CN1CC[C@H](c2c(O)cc(O)c3c(=O)cc(-c4ccccc4Cl)oc23)[C@H](O)C1 [alvocidib]
Method in brief: as §1

Tubastatin A = compound: CN1CCc2c(c3ccccc3n2Cc2ccc(C(=O)NO)cc2)C1 [Tubastatin A]
Method in brief: as §1

[6] = compound: CNC(=O)C1=CC=CC=C1NC2=NC(=NC=C2Cl)NC3=C(C=C(C=C3)N4CCOCC4)OC
Method in brief: as §1

defactinib = compound: CNC(=O)c1ccc(Nc2ncc(C(F)(F)F)c(NCc3nccnc3N(C)S(C)(=O)=O)n2)cc1 [defactinib]
Method in brief: as §1

[7] = compound: CNc1nc(-c2ccc3c(N)n[nH]c3c2)cc(N2C[C@@H](C(=O)NC3CCCCC3)CC[C@H]2C)n1
Method in brief: as §1

encorafenib = compound: COC(=O)N[C@@H](C)CNc1nccc(-c2cn(C(C)C)nc2-c2cc(Cl)cc(NS(C)(=O)=O)c2F)n1 [encorafenib]
Method in brief: as §1

[8] = compound: COC(=O)[C@H](CCSC)NC(=O)C1=C(C=C(C=C1)NC[C@H](CS)N)C2=CC=CC=C2
Method in brief: as §1

alisertib = compound: COc1cc(Nc2ncc3c(n2)-c2ccc(Cl)cc2C(c2c(F)cccc2OC)=NC3)ccc1C(=O)O [alisertib]
Method in brief: as §1

[9] = compound: COc1cc2nc(-c3cc(F)ccc3O)nc(N[C@@H]3CNC[C@H]3C(C)(C)O)c2cc1OC
Method in brief: as §1

gefitinib = compound: COc1cc2ncnc(Nc3ccc(F)c(Cl)c3)c2cc1OCCCN1CCOCC1 [gefitinib]
Method in brief: as §1

Sequence of UniProt Q9H410 (Q9H410 whole entry, looked up): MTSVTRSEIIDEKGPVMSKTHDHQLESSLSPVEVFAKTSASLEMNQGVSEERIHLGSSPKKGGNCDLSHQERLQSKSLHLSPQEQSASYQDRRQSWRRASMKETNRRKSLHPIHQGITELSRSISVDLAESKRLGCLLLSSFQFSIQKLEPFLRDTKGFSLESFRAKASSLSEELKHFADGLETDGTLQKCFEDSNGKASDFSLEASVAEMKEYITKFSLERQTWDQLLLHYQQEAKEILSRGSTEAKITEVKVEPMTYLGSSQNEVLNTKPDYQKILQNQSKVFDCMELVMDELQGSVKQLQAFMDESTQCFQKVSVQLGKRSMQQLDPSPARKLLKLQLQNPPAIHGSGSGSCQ
Sequence of UniProt Q8TB52 (Q8TB52 whole entry, looked up): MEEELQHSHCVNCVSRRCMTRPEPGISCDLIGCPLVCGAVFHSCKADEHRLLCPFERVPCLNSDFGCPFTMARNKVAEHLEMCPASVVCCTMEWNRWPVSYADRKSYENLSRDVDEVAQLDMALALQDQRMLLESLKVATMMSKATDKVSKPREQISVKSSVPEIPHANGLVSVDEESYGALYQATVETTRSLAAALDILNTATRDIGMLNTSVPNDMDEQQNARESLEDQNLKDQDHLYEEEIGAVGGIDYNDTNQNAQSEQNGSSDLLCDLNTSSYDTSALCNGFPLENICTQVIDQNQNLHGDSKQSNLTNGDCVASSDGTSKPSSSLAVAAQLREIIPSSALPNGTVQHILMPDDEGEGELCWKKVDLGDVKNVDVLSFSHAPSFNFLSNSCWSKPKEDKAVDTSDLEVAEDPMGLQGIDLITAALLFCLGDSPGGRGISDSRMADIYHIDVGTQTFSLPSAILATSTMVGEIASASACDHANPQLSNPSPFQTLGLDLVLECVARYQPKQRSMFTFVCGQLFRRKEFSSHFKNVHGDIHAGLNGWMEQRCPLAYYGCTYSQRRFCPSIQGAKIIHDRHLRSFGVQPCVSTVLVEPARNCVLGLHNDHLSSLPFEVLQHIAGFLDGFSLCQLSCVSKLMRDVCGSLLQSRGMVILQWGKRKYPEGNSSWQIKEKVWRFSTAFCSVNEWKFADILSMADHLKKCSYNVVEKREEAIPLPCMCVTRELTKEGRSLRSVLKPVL
Sequence of UniProt Q13144 (Q13144 whole entry, looked up): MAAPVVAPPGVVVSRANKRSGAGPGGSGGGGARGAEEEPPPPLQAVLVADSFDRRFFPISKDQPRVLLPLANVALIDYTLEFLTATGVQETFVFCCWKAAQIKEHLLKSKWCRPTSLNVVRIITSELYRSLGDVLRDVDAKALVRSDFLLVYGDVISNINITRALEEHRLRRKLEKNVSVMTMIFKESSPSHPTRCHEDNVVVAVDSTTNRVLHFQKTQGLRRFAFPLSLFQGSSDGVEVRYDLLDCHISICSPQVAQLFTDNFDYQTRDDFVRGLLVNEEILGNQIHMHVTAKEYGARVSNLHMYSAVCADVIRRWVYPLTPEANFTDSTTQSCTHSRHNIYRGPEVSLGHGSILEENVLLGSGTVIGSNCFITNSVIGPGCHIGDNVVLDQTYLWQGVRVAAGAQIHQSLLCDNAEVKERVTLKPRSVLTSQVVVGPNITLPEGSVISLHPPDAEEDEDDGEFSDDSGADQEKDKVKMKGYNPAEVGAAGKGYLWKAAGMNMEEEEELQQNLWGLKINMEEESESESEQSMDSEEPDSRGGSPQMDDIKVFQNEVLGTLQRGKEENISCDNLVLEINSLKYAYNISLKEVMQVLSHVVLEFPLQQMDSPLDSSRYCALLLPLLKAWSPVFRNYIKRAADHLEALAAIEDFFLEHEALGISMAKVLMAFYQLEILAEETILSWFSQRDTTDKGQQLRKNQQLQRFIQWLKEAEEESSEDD
Sequence of UniProt Q9UJY4 (Q9UJY4 whole entry, looked up): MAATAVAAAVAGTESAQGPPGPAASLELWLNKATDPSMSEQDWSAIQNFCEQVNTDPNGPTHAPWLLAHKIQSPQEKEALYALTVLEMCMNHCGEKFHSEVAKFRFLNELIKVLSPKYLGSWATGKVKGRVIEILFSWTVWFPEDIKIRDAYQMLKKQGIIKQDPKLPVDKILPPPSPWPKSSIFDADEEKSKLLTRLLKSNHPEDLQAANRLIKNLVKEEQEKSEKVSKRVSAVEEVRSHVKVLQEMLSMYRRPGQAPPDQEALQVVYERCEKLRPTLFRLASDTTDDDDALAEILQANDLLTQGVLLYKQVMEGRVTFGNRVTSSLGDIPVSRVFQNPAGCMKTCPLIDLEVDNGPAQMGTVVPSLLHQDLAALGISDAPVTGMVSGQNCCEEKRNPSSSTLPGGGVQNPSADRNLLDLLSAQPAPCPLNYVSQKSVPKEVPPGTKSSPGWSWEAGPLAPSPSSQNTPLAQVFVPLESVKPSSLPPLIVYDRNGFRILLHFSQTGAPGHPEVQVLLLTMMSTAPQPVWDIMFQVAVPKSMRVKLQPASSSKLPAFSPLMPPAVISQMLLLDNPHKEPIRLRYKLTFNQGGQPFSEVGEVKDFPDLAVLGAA
Sequence of UniProt Q8N9F7 (Q8N9F7 whole entry, looked up): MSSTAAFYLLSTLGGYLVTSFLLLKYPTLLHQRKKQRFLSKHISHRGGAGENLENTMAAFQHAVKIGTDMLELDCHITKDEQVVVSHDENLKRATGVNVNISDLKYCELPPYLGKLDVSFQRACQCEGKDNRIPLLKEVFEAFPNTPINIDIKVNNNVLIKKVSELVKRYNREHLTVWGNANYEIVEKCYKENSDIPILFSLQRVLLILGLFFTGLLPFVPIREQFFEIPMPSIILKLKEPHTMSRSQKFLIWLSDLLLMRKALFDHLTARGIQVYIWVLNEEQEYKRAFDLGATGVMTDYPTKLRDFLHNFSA
Sequence of UniProt Q8NFF5 (Q8NFF5 whole entry, looked up): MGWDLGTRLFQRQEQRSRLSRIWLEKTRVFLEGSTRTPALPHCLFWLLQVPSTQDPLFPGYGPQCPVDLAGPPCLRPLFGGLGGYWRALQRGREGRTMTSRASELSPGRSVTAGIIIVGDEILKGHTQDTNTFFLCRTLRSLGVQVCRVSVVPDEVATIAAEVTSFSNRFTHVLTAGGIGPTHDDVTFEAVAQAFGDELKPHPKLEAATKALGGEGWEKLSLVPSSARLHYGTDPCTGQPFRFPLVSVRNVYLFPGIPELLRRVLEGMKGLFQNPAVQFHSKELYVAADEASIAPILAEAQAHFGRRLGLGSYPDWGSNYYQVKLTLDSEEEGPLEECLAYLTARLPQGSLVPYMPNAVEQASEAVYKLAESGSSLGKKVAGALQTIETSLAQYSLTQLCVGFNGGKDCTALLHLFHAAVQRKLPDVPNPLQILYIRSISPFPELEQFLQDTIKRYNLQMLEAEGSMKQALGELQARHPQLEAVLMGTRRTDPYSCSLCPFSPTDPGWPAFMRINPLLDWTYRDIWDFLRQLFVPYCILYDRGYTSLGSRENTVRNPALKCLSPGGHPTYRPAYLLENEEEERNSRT
Sequence of UniProt Q6P4F2 (Q6P4F2 whole entry, looked up): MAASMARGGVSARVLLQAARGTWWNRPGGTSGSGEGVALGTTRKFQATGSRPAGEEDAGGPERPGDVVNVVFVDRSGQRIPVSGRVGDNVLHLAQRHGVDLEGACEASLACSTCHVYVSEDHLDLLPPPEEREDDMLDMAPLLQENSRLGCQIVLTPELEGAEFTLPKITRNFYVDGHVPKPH
Sequence of UniProt P07814 (P07814 whole entry, looked up): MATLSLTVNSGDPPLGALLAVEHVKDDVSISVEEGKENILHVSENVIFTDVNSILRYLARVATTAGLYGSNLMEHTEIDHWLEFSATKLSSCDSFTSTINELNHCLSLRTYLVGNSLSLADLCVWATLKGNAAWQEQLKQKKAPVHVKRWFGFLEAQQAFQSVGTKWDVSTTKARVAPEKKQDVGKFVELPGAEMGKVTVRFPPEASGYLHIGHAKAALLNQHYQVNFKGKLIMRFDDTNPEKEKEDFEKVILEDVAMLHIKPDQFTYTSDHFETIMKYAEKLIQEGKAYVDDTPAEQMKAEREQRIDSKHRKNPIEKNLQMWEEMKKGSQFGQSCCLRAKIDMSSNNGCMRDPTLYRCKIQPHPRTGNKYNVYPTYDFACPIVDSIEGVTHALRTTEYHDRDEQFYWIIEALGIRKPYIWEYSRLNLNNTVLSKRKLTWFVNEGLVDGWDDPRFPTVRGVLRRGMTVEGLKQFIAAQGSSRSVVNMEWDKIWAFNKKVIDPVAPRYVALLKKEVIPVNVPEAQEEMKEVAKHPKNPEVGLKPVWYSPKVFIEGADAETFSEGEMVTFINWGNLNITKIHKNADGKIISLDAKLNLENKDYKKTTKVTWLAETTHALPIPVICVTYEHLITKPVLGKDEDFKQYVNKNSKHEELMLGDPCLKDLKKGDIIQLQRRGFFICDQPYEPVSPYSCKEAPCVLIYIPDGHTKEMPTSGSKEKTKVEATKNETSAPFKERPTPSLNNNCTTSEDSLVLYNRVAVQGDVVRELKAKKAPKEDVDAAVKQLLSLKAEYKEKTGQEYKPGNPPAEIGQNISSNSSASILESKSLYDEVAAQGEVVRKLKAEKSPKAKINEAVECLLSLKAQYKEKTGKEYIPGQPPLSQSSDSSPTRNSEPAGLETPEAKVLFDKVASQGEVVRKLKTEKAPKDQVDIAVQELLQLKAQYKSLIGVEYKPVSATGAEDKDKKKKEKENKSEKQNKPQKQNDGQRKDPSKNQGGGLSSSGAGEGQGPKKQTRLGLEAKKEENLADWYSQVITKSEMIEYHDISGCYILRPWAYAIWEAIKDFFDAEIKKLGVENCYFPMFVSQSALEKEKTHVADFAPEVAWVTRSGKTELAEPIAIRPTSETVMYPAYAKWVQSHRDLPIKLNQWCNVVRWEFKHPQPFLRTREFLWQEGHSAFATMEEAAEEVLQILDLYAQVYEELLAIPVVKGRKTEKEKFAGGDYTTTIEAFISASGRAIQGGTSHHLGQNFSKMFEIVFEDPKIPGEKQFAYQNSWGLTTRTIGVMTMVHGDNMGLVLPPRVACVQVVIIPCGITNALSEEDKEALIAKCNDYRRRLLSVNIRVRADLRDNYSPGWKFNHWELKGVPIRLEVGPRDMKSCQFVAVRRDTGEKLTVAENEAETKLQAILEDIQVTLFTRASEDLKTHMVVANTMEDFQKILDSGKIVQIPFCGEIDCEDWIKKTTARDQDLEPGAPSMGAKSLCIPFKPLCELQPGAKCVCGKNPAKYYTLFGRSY

Target	log2 fold change (vemurafenib)	log2 fold change [1]	log2 fold change (barasertib)	log2 fold change [2]	log2 fold change (volasertib)	log2 fold change [3]	log2 fold change [4]	log2 fold change [5]	log2 fold change (saracatinib)	log2 fold change (sotrastaurin)	log2 fold change (alvocidib)	log2 fold change (Tubastatin A)	log2 fold change [6]	log2 fold change (defactinib)	log2 fold change [7]	log2 fold change (encorafenib)	log2 fold change [8]	log2 fold change (alisertib)	log2 fold change [9]	log2 fold change (gefitinib)
GATAD2A isoform 3 (UniProt Q86YP4)	-0.014	0.019	0.008	0.012	-0.014	-0.004	-0.058	0.022	0.022	-0.002	-0.028	-0.045	0.015	0	0.025	0.005	0.072	0.006	0.01	-0.023
FADS1, A0A0A0MR51	-0.041	0.145	-0.018	0.02	-0.187	-0.062	-0.021	-0.078	-0.026	-0.037	0.03	0.1	0.158	0.084	0.011	-0.055	0.03	-0.008	-0.067	-0.001
FBXO30 (UniProt Q8TB52)	-0.065	0.02	0.015	-0.026	-0.042	0.009	0.208	-0.115	-0.015	-0.013	0.066	-0.106	0.03	0.042	-0.091	0.036	0.1	-0.014	-0.006	0.029
EPRS (UniProt P07814)	0.01	-0.001	0.001	-0.077	-0.068	0.024	-0.025	-0.035	0.014	0.02	0.012	-0.11	0.002	0.003	-0.015	-0.004	0.107	0.015	-0.01	-0.032
EIF2B4 isoform 2 (UniProt Q9UI10)	-0.034	0.02	0.006	-0.038	-0.017	-0.004	-0.02	0.002	0.006	-0.004	-0.015	-0.025	0.013	0.035	0.02	0.018	0.162	-0.014	0.016	0
GDPD1 (UniProt Q8N9F7)	0.116	0.055	-0.005	0.041	-0.008	0.004	0.074	-0.032	-0.023	0.005	0	-0.023	0.006	-0.03	0.046	0.059	-0.272 (active)	-0.018	-0.027	-0.035
GEMIN4 (UniProt P57678)	0.036	0.025	0.041	-0.037	-0.053	0.023	-0.168	-0.091	0.091	0.041	0.017	-0.196	0.078	-0.014	-0.072	0.022	0.013	-0.006	-0.005	0.016
EMP3 (UniProt P54852)	0.022	-0.002	0.005	0.066	0.124	-0.112	-0.967 (active)	0.365 (active)	0.049	-0.029	-0.227	-0.021	0.067	0.009	0.056	-0.016	0.022	0.053	0.052	-0.071
EXOC4 (UniProt Q96A65)	0.079	0.01	0.055	-0.06	-0.055	0.025	0.022	-0.079	0.006	0.018	0.03	-0.073	-0.053	0.039	-0.084	0.022	0.078	0.009	0.008	-0.035
FXR2 (UniProt P51116)	0	0.041	-0.003	-0.021	-0.028	0.028	0.007	-0.076	0.034	-0.009	0	-0.159	-0.083	-0.117	-0.018	0.06	0.064	0.017	0.013	0.012
FDX2 (UniProt Q6P4F2)	0.022	-0.011	0.166	0.069	0.038	-0.047	-0.264	-0.003	-0.122	-0.027	-0.016	0.093	-0.001	-0.017	-0.478	-0.33	-0.313	0.07	-0.021	-0.041
DSN1 (UniProt Q9H410)	0	0.043	0.007	0.034	0.001	0.001	-0.017	0.01	0.034	0.003	-0.046	-0.087	0.076	0.059	0.04	0.006	0.107	-0.005	0.004	0
FLAD1 (UniProt Q8NFF5)	-0.051	0.022	-0.063	0.055	-0.028	0.01	-0.002	-0.035	-0.001	0.075	0.035	-0.214	0.039	-0.008	-0.013	0.031	0.137	-0.025	-0.013	-0.042
GGA2 (UniProt Q9UJY4)	-0.003	0.011	0.073	-0.005	-0.048	0.032	-0.02	-0.088	0.025	0.041	0.002	-0.085	0.003	-0.029	-0.018	0.002	0.01	0.038	0.023	-0.025
EIF2B5 (UniProt Q13144)	-0.007	0.019	0.013	-0.012	-0.027	0.021	-0.065	-0.057	0.009	0.038	0.03	-0.06	0.04	0.022	0.023	-0.009	0.046	-0.004	0.005	-0.016
